Laboratory results as given in PubChem BioAssay AID1159580 (chemical genetic matrix, 2015).
The whole screen tested about 5,500 compounds, of which about 2,000 (36%) were called active. Inconclusive results (about 18%) are left out. The list shows a part of the results. A number with no mark means an inactive call. No stated cut-off is given here; in the data, active means normalized growth mostly below about 0.91 (no sharp cut-off); inconclusive means no clear call, values can overlap the other calls; inactive means mostly above about 0.92.

Assay: chemical genetic growth profiling, strain panel (AID 1159580);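 further: tested at 20 µM; growth read once vehicle control cultures reached saturation at 30 °C; 1 = growth at the plate median or of vehicle wells; lower values mean less growth of the strain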
Details: growth OD
[1] = S. cerevisiae deletion strains, locus YAL013W, strain DEP1, hits give low values
[2] = S. cerevisiae deletion strains, locus YBR229C, strain ROT2, hits give low values
[3] = S. cerevisiae deletion strains, locus YCL061C, strain MRC1, hits give low values
[4] = S. cerevisiae deletion strains, locus YDL101C, strain DUN1, hits give low values
[5] = S. cerevisiae deletion strains, locus YDL134C, strain PPH21, hits give low values
[6] = S. cerevisiae deletion strains, locus YDR150W, strain NUM1, hits give low values
[7] = S. cerevisiae deletion strains, locus YEL061C, strain CIN8, hits give low values
[8] = S. cerevisiae deletion strains, locus YGR078C, strain PAC10, hits give low values
[9] = S. cerevisiae deletion strains, locus YHR030C, strain SLT2, hits give low values
[10] = S. cerevisiae deletion strains, locus YHR087W, strain rtc3, hits give low values
[11] = S. cerevisiae deletion strains, locus YJL187C, strain SWE1, hits give low values
[12] = S. cerevisiae deletion strains, locus YJR043C, strain POL32, hits give low values
[13] = S. cerevisiae deletion strains, locus YJR075W, strain HOC1, hits give low values
[14] = S. cerevisiae deletion strains, locus YLR039C, strain RIC1, hits give low values
[15] = S. cerevisiae deletion strains, locus YLR058C, strain SHM2 (second series), hits give low values
[16] = S. cerevisiae deletion strains, locus YLR085C, strain ARP6, hits give low values
[17] = S. cerevisiae deletion strains, locus YLR262C, strain YPT6, hits give low values
[18] = S. cerevisiae deletion strains, locus YML094W, strain GIM5, hits give low values
[19] = S. cerevisiae deletion strains, locus YMR219W, strain ESC1, hits give low values
[20] = S. cerevisiae deletion strains, locus YMR263W, strain SAP30, hits give low values
[21] = S. cerevisiae deletion strains, locus YMR307W, strain GAS1, hits give low values
[22] = S. cerevisiae deletion strains, locus YNL153C, strain GIM3, hits give low values
[23] = S. cerevisiae deletion strains, locus YNL298W, strain CLA4 (second series), hits give low values
[24] = S. cerevisiae deletion strains, locus YNL322C, strain KRE1, hits give low values
[25] = S. cerevisiae deletion strains, locus YNR030W, strain Alg12, hits give low values
[26] = S. cerevisiae deletion strains, locus YPL055C, strain LGE1, hits give low values
[27] = S. cerevisiae deletion strains, locus YPL241C, strain CIN2, hits give low values
[28] = S. cerevisiae deletion strains, locus YPR135W, strain CTF4, hits give low values
[29] = S. cerevisiae strains, strain wild type, hits give low values
[30] = S. cerevisiae deletion strains, locus YOL006C, strain TOP1, hits give low values
[31] = S. cerevisiae deletion strains, locus YGR229C, strain SMI1, hits give low values
[32] = S. cerevisiae deletion strains, locus YNL128W, strain TEP1, hits give low values
[33] = S. cerevisiae deletion strains, locus YKL190W, strain CNB1, hits give low values

C/C(=N/O)c1ccc2c(c1)C(C)(C)CCC2(C)C
normalized growth [1]: 1.01 | normalized growth [2]: 0.987 | normalized growth [3]: 0.964 | normalized growth [4]: 1.01 | normalized growth [5]: 0.99 | normalized growth [6]: 0.985 | normalized growth [7]: 0.995 | normalized growth [8]: 0.981 | normalized growth [9]: 0.984 | normalized growth [10]: 0.977 | normalized growth [11]: 0.976 | normalized growth [12]: 0.989 | normalized growth [13]: 0.954 | normalized growth [14]: 0.847 | normalized growth [15]: 0.985 | normalized growth [16]: 0.963 | normalized growth [17]: 0.939 | normalized growth [18]: 0.992 | normalized growth [19]: 0.991 | normalized growth [20]: 0.979 | normalized growth [21]: 0.92 | normalized growth [22]: 0.967 | normalized growth [23]: 0.962 | normalized growth [24]: 0.995 | normalized growth [25]: 0.958 | normalized growth [26]: 0.996 | normalized growth [27]: 0.953 | normalized growth [28]: 0.915

CCCc1ccc(-c2nc(-c3ccc(C)cc3)no2)cc1
normalized growth [1]: 0.999 | normalized growth [2]: 0.994 | normalized growth [4]: 0.971 | normalized growth [6]: 1.01 | normalized growth [7]: 1.01 | normalized growth [8]: 0.973 | normalized growth [9]: 1 | normalized growth [10]: 0.984 | normalized growth [11]: 0.978 | normalized growth [12]: 0.991 | normalized growth [13]: 0.95 | normalized growth [14]: 1.09 | normalized growth [15]: 0.995 | normalized growth [16]: 1.02 | normalized growth [17]: 1.04 | normalized growth [18]: 0.988 | normalized growth [19]: 0.992 | normalized growth [20]: 0.994 | normalized growth [21]: 1.04 | normalized growth [22]: 0.965 | normalized growth [23]: 0.987 | normalized growth [24]: 0.989 | normalized growth [25]: 0.973 | normalized growth [26]: 0.975 | normalized growth [27]: 0.941 | normalized growth [28]: 1.06 | normalized growth [29]: 1.01

CCCc1ccc(/C(C)=N\O)cc1
normalized growth [1]: 0.939 | normalized growth [2]: 0.921 (active) | normalized growth [4]: 0.955 | normalized growth [5]: 0.965 | normalized growth [6]: 0.858 | normalized growth [7]: 0.902 (active) | normalized growth [8]: 0.93 | normalized growth [9]: 0.778 | normalized growth [10]: 0.909 (active) | normalized growth [11]: 0.926 (active) | normalized growth [12]: 0.949 | normalized growth [13]: 0.816 (active) | normalized growth [14]: 0.777 (active) | normalized growth [15]: 0.92 (active) | normalized growth [16]: 0.756 (active) | normalized growth [17]: 0.834 | normalized growth [18]: 0.947 | normalized growth [19]: 0.932 (active) | normalized growth [20]: 0.963 | normalized growth [21]: 1.18 | normalized growth [22]: 0.946 | normalized growth [23]: 0.94 | normalized growth [24]: 0.919 (active) | normalized growth [25]: 0.96 | normalized growth [30]: 0.945 | normalized growth [26]: 0.848 | normalized growth [27]: 0.949 | normalized growth [28]: 0.518 (active)

Cc1ccc(S(=O)(=O)N2CCN(CCOc3ccccc3)CC2)cc1
normalized growth [1]: 1 | normalized growth [2]: 0.994 | normalized growth [3]: 0.982 | normalized growth [4]: 0.992 | normalized growth [5]: 1 | normalized growth [6]: 0.961 | normalized growth [7]: 0.972 | normalized growth [8]: 0.993 | normalized growth [31]: 0.99 | normalized growth [9]: 0.896 | normalized growth [10]: 0.995 | normalized growth [11]: 0.995 | normalized growth [12]: 1 | normalized growth [13]: 0.984 | normalized growth [14]: 0.828 | normalized growth [15]: 0.987 | normalized growth [16]: 0.966 | normalized growth [17]: 0.701 (active) | normalized growth [18]: 0.944 | normalized growth [19]: 0.985 | normalized growth [32]: 0.997 | normalized growth [22]: 0.989 | normalized growth [23]: 0.96 | normalized growth [24]: 0.997 | normalized growth [25]: 0.967 | normalized growth [26]: 0.953 | normalized growth [27]: 0.982 | normalized growth [28]: 0.99

CC(=O)Nc1ccc(S(=O)(=O)NCCCN2CCN(Cc3ccccc3)CC2)cc1Cl
normalized growth [1]: 0.993 | normalized growth [2]: 1.01 | normalized growth [3]: 0.999 | normalized growth [4]: 0.952 | normalized growth [6]: 0.924 | normalized growth [7]: 1.04 | normalized growth [8]: 0.983 | normalized growth [9]: 1.03 | normalized growth [10]: 1.02 | normalized growth [11]: 1.01 | normalized growth [12]: 0.992 | normalized growth [13]: 1.01 | normalized growth [33]: 0.993 | normalized growth [14]: 0.992 | normalized growth [15]: 1.01 | normalized growth [16]: 1.02 | normalized growth [17]: 1 | normalized growth [18]: 1.01 | normalized growth [19]: 0.996 | normalized growth [20]: 0.944 | normalized growth [32]: 0.986 | normalized growth [22]: 0.994 | normalized growth [23]: 0.969 | normalized growth [24]: 0.999 | normalized growth [25]: 0.99 | normalized growth [30]: 1.02 | normalized growth [26]: 0.915 | normalized growth [27]: 1 | normalized growth [28]: 0.926

O=C(Cc1ccccc1)NC1CCN(S(=O)(=O)c2ccc(Cl)cc2)CC1
normalized growth [1]: 1.01 | normalized growth [2]: 1 | normalized growth [3]: 0.992 | normalized growth [4]: 1.01 | normalized growth [6]: 0.996 | normalized growth [7]: 1.01 | normalized growth [8]: 0.98 | normalized growth [31]: 0.992 | normalized growth [9]: 0.973 | normalized growth [10]: 1 | normalized growth [12]: 0.985 | normalized growth [13]: 0.962 | normalized growth [33]: 0.994 | normalized growth [14]: 1 | normalized growth [15]: 0.993 | normalized growth [16]: 1.01 | normalized growth [17]: 1.01 | normalized growth [18]: 1 | normalized growth [19]: 0.999 | normalized growth [20]: 0.992 | normalized growth [22]: 0.982 | normalized growth [23]: 1.03 | normalized growth [24]: 0.998 | normalized growth [25]: 1 | normalized growth [30]: 1.02 | normalized growth [26]: 0.986 | normalized growth [27]: 1.03 | normalized growth [28]: 0.971 | normalized growth [29]: 1.01

Cc1ccc(S(=O)(=O)N2CCC(C(c3ccccc3)c3ccccc3)CC2)cc1
normalized growth [1]: 0.998 | normalized growth [2]: 0.989 | normalized growth [3]: 0.963 | normalized growth [4]: 0.975 | normalized growth [6]: 0.948 | normalized growth [7]: 0.994 | normalized growth [8]: 0.972 | normalized growth [9]: 0.971 | normalized growth [10]: 1.05 | normalized growth [12]: 1 | normalized growth [13]: 1 | normalized growth [14]: 0.97 | normalized growth [15]: 1.01 | normalized growth [16]: 0.989 | normalized growth [17]: 0.989 | normalized growth [18]: 1 | normalized growth [19]: 0.993 | normalized growth [20]: 0.994 | normalized growth [21]: 1.24 | normalized growth [32]: 0.969 | normalized growth [22]: 0.988 | normalized growth [23]: 0.971 | normalized growth [24]: 0.999 | normalized growth [25]: 1.01 | normalized growth [26]: 1.06 | normalized growth [27]: 0.986 | normalized growth [28]: 0.986 | normalized growth [29]: 0.974

O=S(=O)(c1ccc(Cl)cc1)N1CCN(Cc2ccccc2)CC1
normalized growth [1]: 1.01 | normalized growth [2]: 0.99 | normalized growth [3]: 1.01 | normalized growth [4]: 0.985 | normalized growth [6]: 0.986 | normalized growth [7]: 0.958 | normalized growth [8]: 0.992 | normalized growth [9]: 0.856 | normalized growth [10]: 0.978 | normalized growth [12]: 1.01 | normalized growth [13]: 0.982 | normalized growth [14]: 0.846 | normalized growth [15]: 1 | normalized growth [16]: 0.985 | normalized growth [17]: 0.809 (active) | normalized growth [18]: 0.967 | normalized growth [19]: 0.994 | normalized growth [20]: 1.02 | normalized growth [22]: 1 | normalized growth [23]: 0.956 | normalized growth [24]: 0.998 | normalized growth [25]: 0.987 | normalized growth [26]: 0.972 | normalized growth [27]: 0.978 | normalized growth [28]: 0.923 | normalized growth [29]: 0.987

Cc1ccc(S(=O)(=O)N2CCCCCC2)cc1
normalized growth [1]: 0.98 | normalized growth [2]: 0.997 | normalized growth [3]: 0.997 | normalized growth [4]: 0.985 | normalized growth [5]: 0.999 | normalized growth [6]: 0.976 | normalized growth [7]: 1.01 | normalized growth [8]: 0.985 | normalized growth [31]: 0.988 | normalized growth [9]: 0.896 | normalized growth [10]: 1.03 | normalized growth [12]: 0.999 | normalized growth [13]: 0.998 | normalized growth [14]: 0.881 | normalized growth [15]: 0.998 | normalized growth [16]: 0.921 | normalized growth [17]: 0.928 | normalized growth [18]: 1.02 | normalized growth [19]: 0.983 | normalized growth [20]: 1 | normalized growth [22]: 0.987 | normalized growth [23]: 0.983 | normalized growth [24]: 0.972 | normalized growth [25]: 0.983 | normalized growth [30]: 0.961 | normalized growth [26]: 1.04 | normalized growth [27]: 0.984 | normalized growth [28]: 0.843 | normalized growth [29]: 1
